Inconclusive results are not listed. Calls of active or inactive are those of the source. The call rests on the fitted dose curve; in most records, active means well fitted curve in the direction sought with a large enough effect in the repeat runs; inconclusive means weak or mixed curves; inactive means no such curve, though single readings can be large; an effect the other way counts as inactive or inconclusive.
Test system: not listed separately
Test: qHTS assay to identify small molecule antagonists of the estrogen receptor alpha (ER-alpha) signaling pathway using the BG1 cell line in the presence of 0.1 nM 17-beta-estradiol - cell viability counter screen (AID 1259241); further: nearly all actives have a fitted effect of over 40% in size
Details: VM7Luc4E2 (BG1) viability, CellTiter-Fluor protease, 22 h, 0.1 nM estradiol agonist added; series mostly up to 92.4 µM; activity change, negative = cytotoxicity: at the top concentration
How it was run: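 VM7Luc4E2, 4,000 cells/well, phenol red-free medium + 10% charcoal-stripped FBS; 24 hr plating; cpd + 0.1 nM E2 final, 22 hr 37C/5% CO2; CellTiter-Fluor 30 min, fluorescence.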
On the % scale 0 is the no-effect control and ±100 the full control effect; potency means the concentration at half of the fitted maximal effect.

Row | SMILES | activity change, negative = cytotoxicity | Potency
1 | COc1ccc(OC(=O)N(CC(=O)O)Cc2ccc(OCCc3nc(-c4ccccc4)oc3C)cc2)cc1 | -11.6% [at 42.5 µM] (inactive) | –
2 | CC(CN(C)C)C(C)(O)Cc1ccc(Cl)cc1 (stereo not given) | 0.198% [at 42.5 µM] (inactive) | –
3 | COC(=O)c1nc(Cl)c(Cl)nc1N | 3.17% [at 42.5 µM] (inactive) | –
4 | O=C(O)CCc1nc(-c2ccccc2)c(-c2ccccc2)o1 | -1.93% [at 42.5 µM] (inactive) | –
5 | CCC(OCCCOC)OC(C)=O (stereo not given) | 7.45% (inactive) | –
6 | CC1=C(Br)C(=O)C(Br)=C/C1=C(/c1ccccc1S(=O)(=O)O)c1cc(Br)c(O)c(Br)c1C | – | 18.6 µM (active)
7 | CC1=Nc2ccc3ccccc3c2C1(C)C | 19.4% (inactive) | –
8 | CCCCN1CCCC1C(=O)Nc1c(C)cc(C)cc1C (stereo not given) | -21.9% [at 42.5 µM] (inactive) | –
9 | CC(C)C(O)(c1ccc(OC(F)(F)F)cc1)c1cncnc1 (stereo not given) | 17.9% (inactive) | –
10 | CC(CCC(=O)O)C(=O)O (stereo not given) | 19.6% (inactive) | –
11 | CN1C(=O)c2ccccc2C1=O | -12.6% (inactive) | –
12 | CCOc1ccccc1O[C@H](c1ccccc1)[C@H]1CNCCO1 | -7.88% [at 42.5 µM] (inactive) | –
13 | CCCCCC#CC(=O)OC | 8.66% (inactive) | –
14 | NCCNCCO | 5.5% (inactive) | –
15 | COC(=O)C1=C(C)NC(C)=C(C(=O)O[C@@H]2CCCN(Cc3ccccc3)C2)[C@@H]1c1cccc([N+](=O)[O-])c1 | -6.86% [at 42.5 µM] (inactive) | –
16 | COc1cc(N)c(Cl)cc1C(=O)NC1CCN(CCCOc2ccc(F)cc2)CC1OC (stereo not given) | -22.1% [at 42.5 µM] (inactive) | –
17 | CS(=O)(=O)c1ccc(-c2cn3ccccc3n2)cc1 | 24.7% [at 42.5 µM] (inactive) | –

Test system: not listed separately
Test: qHTS assay to identify small molecule antagonists of the androgen receptor (AR) signaling pathway using the MDA cell line in the presence of 0.5 nM R1881 - cell viability counter screen (AID 1259242); further: nearly all actives have a fitted effect of over 45% in size
Details: MDA-kb2 viability, CellTiter-Fluor protease fluorescence, 16 h; series mostly up to 92.4 µM; viability change, negative = cytotoxic: at the top concentration
How it was run: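 Live-cell protease activity was measured by CellTiter-Fluor fluorescence after 30 min. Before that, MDA-kb2 MMTV-luciferase cells had 16 hr at 37C without CO2, exposed to test compounds and 0.5 nM R1881 final.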

Row | SMILES | viability change, negative = cytotoxic | Potency
18 | Cc1ccc(Cl)c(Nc2ccccc2C(=O)O)c1Cl | 1.12% [at 42.5 µM] (inactive) | –
19 | NC1[C@H]2CN(c3nc4c(cc3F)c(=O)c(C(=O)O)cn4-c3ccc(F)cc3F)C[C@@H]12 (stereo not given in full) | 0.493% [at 42.5 µM] (inactive) | –
20 | CCOC(=O)c1ccc(O)c(O)c1 | 3.22% [at 42.5 µM] (inactive) | –
21 | CCCCCCCCOc1ccc(C(=O)O)cc1 | -0.818% (inactive) | –
22 | CC1CC(OC(=O)C(O)c2ccccc2)CC(C)(C)N1C (stereo not given) | 2.89% [at 42.5 µM] (inactive) | –
23 | CC(C)(C)C(=O)C(=O)O | 0.814% (inactive) | –
24 | CCC1(CO)COCOC1 | 2.93% (inactive) | –
25 | O=c1cc(-c2ccccc2)oc2cc(O)cc(O)c12 | -17.2% (inactive) | –
26 | CC[C@]1(O)C[C@H]2CN(CCc3c([nH]c4ccccc34)[C@@](C(=O)OC)(c3cc4c(cc3OC)N(C=O)[C@H]3[C@@](O)(C(=O)OC)[C@H](OC(C)=O)[C@]5(CC)C=CCN6CC[C@]43[C@@H]65)C2)C1 | -5.14% [at 42.5 µM] (inactive) | –
27 | OC(CCN1CCCC1)(c1ccccc1)C1CCCCC1 (stereo not given) | -7.11% [at 42.5 µM] (inactive) | –
28 | CCOC(=O)c1ccc(C#Cc2ccc3c(c2)C(C)(C)CCS3)nc1 | -3.2% [at 42.5 µM] (inactive) | –
29 | COC(=O)[C@H]1[C@H]2C[C@@H]3c4[nH]c5cc(OC)ccc5c4CCN3C[C@H]2C[C@@H](OC(=O)/C=C/c2ccc(O)c(OC)c2)[C@@H]1OC | -4.19% [at 42.5 µM] (inactive) | –
30 | O=C1c2ccccc2C(=O)C1(O)O | -9.6% (inactive) | –
31 | CCCCCCCC/C=C\CCCCCCCCO | 5.67% (inactive) | –
32 | O=C(OCC(O)CO)c1ccccc1Nc1ccnc2cc(Cl)ccc12 (stereo not given) | -3.84% [at 42.5 µM] (inactive) | –
33 | C[C@H]1C[C@H](O)c2ccsc2S1(=O)=O | -1.44% [at 42.5 µM] (inactive) | –
34 | CO/N=C(/C(=O)N[C@@H]1C(=O)N2C(C(=O)O)=C(COC(N)=O)CS[C@H]12)c1ccco1 | 8.12% (inactive) | –

Row | SMILES | viability change, negative = cytotoxic | Potency
35 | COc1ccc(OC(=O)N(CC(=O)O)Cc2ccc(OCCc3nc(-c4ccccc4)oc3C)cc2)cc1 | -1.66% [at 42.5 µM] (inactive) | –
36 | CC(CN(C)C)C(C)(O)Cc1ccc(Cl)cc1 (stereo not given) | 0.773% [at 42.5 µM] (inactive) | –
37 | O=C(O)CCc1nc(-c2ccccc2)c(-c2ccccc2)o1 | 0.123% [at 42.5 µM] (inactive) | –
38 | CCC(OCCCOC)OC(C)=O (stereo not given) | -2.43% (inactive) | –
39 | CC1=C(Br)C(=O)C(Br)=C/C1=C(/c1ccccc1S(=O)(=O)O)c1cc(Br)c(O)c(Br)c1C | – | 18.6 µM (active)
40 | CC1=Nc2ccc3ccccc3c2C1(C)C | 14.5% (inactive) | –
41 | CCCCN1CCCC1C(=O)Nc1c(C)cc(C)cc1C (stereo not given) | 10.5% [at 42.5 µM] (inactive) | –
42 | CC(C)C(O)(c1ccc(OC(F)(F)F)cc1)c1cncnc1 (stereo not given) | 5.58% (inactive) | –
43 | CC(CCC(=O)O)C(=O)O (stereo not given) | 3.04% (inactive) | –
44 | CN1C(=O)c2ccccc2C1=O | 6.06% (inactive) | –
45 | CCOc1ccccc1O[C@H](c1ccccc1)[C@H]1CNCCO1 | 3.5% [at 42.5 µM] (inactive) | –
46 | CCCCCC#CC(=O)OC | -0.355% (inactive) | –
47 | NCCNCCO | -0.887% (inactive) | –
48 | COC(=O)C1=C(C)NC(C)=C(C(=O)O[C@@H]2CCCN(Cc3ccccc3)C2)[C@@H]1c1cccc([N+](=O)[O-])c1 | -6.9% [at 42.5 µM] (inactive) | –
49 | COc1cc(N)c(Cl)cc1C(=O)NC1CCN(CCCOc2ccc(F)cc2)CC1OC (stereo not given) | -10.9% [at 42.5 µM] (inactive) | –
50 | CS(=O)(=O)c1ccc(-c2cn3ccccc3n2)cc1 | 0.256% [at 42.5 µM] (inactive) | –

Target: Androgen receptor (Homo sapiens) (UniProt P10275)
Test: qHTS assay to identify small molecule antagonists of the androgen receptor (AR) signaling pathway using the MDA cell line in the presence of 0.5 nM R1881 (AID 1259243); further: nearly all actives have a fitted effect of over 50% in size
Details: MDA-kb2 MMTV-luciferase, R1881 0.5 nM, 16 h; series mostly up to 92.4 µM; activity, negative = inhibition: at the top concentration
How it was run: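 Luminescent reporter readout (ONE-Glo, 30 min, room temperature) after 16 hr co-treatment of MDA-kb2 cells with test compounds and 0.5 nM R1881 final, at 37C without CO2. The MMTV-driven luciferase responds to both AR and GR.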

Androgen receptor (Homo sapiens), sequence (P10275 whole entry, looked up): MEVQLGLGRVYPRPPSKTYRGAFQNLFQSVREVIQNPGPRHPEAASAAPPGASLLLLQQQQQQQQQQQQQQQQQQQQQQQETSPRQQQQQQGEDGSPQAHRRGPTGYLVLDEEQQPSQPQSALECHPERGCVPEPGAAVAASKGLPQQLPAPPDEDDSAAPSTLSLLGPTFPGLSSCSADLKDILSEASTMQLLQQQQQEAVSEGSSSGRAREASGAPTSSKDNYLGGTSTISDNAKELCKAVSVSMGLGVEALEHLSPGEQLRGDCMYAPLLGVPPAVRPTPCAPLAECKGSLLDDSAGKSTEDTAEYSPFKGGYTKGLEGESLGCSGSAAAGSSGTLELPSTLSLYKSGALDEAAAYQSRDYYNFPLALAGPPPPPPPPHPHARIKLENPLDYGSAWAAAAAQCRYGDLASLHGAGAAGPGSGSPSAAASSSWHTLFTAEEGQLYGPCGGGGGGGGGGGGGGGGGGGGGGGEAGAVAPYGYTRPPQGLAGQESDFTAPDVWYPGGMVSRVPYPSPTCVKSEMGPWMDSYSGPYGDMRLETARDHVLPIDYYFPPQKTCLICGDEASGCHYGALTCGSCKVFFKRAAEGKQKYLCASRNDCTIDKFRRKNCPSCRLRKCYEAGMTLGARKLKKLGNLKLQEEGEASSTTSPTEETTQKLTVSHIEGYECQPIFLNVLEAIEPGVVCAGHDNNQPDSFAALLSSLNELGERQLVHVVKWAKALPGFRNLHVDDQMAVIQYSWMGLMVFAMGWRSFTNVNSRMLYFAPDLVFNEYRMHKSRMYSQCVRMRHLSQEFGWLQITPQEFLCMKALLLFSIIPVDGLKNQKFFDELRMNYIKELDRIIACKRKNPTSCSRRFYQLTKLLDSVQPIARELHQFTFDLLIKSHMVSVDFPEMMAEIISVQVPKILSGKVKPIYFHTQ

Row | SMILES | activity, negative = inhibition | Potency
51 | NC1[C@H]2CN(c3nc4c(cc3F)c(=O)c(C(=O)O)cn4-c3ccc(F)cc3F)C[C@@H]12 (stereo not given in full) | 98.7% [at 42.5 µM] (inactive) | –
52 | O=c1cc(-c2ccccc2)oc2cc(O)cc(O)c12 | -34.5% (inactive) | –
53 | OC(CCN1CCCC1)(c1ccccc1)C1CCCCC1 (stereo not given) | -3.04% [at 42.5 µM] (inactive) | –
54 | COC(=O)[C@H]1[C@H]2C[C@@H]3c4[nH]c5cc(OC)ccc5c4CCN3C[C@H]2C[C@@H](OC(=O)/C=C/c2ccc(O)c(OC)c2)[C@@H]1OC | -2.83% [at 42.5 µM] (inactive) | –
55 | Oc1ccc(Cl)c2cccnc12 | – | 10.6 µM (active)
56 | Nc1nc2ccc([N+](=O)[O-])cc2s1 | – | 6.86 µM (active)
57 | C[C@H]1C[C@H](O)c2ccsc2S1(=O)=O | 2.33% [at 42.5 µM] (inactive) | –
58 | CC(CN(C)C)C(C)(O)Cc1ccc(Cl)cc1 (stereo not given) | -3.02% [at 42.5 µM] (inactive) | –
59 | CC1=Nc2ccc3ccccc3c2C1(C)C | – | 19.3 µM (active)
60 | CS(=O)(=O)c1ccc(-c2cn3ccccc3n2)cc1 | 92.8% [at 42.5 µM] (inactive) | –

— PubChem BioAssay (Tox21)
